# PubChem BioAssay
# Activity calls are given as the source filed them.
# Assays:
# [1] = system: Plasmodium falciparum Sir2 (PF13_0152, Sir2A); assay: Plasmodium falciparum Sir2A binding compounds – biochemical, small-molecule microarray, 635 nm fluorescence, primary screen (AID 1098); conditions: fluorescence 635 nm, higher = more signal;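 note: score merges spot fluorescence intensity with its signal-to-noise ratio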
# [2] = probe aDKK1 binding to arrayed compounds – biochemical, biotinylated probe, 635/667 nm fluorescence, primary screen (AID 1099); conditions: small-molecule microarray, higher = more signal;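 note: score merges 667nm spot fluorescence with signal to noise across triplicate slides; reference of the scale not given here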
# [3] = probe aCHRDL2 binding to arrayed compounds – biochemical, biotinylated probe, 635/667 nm fluorescence, primary screen (AID 1100); conditions: small-molecule microarray, higher = more signal
# [4] = change in splice reporter luminescence, either direction, cell-based, HEK293, spliceosome inhibition project, primary screen (AID 1101); conditions: HEK293 splicing luciferase reporter, 24 h, higher = more signal, called active from +8 up or from −8 down;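 note: HEK293 cells carrying a splicing-competent luciferase reporter gene; test concentration not given here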
# [5] = biological target: Fibroblast growth factor 10 (Homo sapiens) (UniProt O15520); assay: compounds binding fibroblast growth factor 10 – biochemical, small-molecule microarray, 635 nm fluorescence, primary screen (AID 1102); conditions: FGF10 binding, fluorescence 635 nm, higher = more signal
# Fibroblast growth factor 10 (Homo sapiens), sequence (O15520 whole entry, looked up): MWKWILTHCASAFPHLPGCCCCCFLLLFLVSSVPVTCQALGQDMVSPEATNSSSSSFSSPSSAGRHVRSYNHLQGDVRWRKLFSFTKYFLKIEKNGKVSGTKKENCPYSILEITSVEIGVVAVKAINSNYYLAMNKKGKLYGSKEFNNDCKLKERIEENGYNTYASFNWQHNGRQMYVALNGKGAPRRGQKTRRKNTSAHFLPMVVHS
# [6] = system: glycogen synthase kinase-3 (GSK3A per assay name; protocol says GSK3B); assay: compounds binding glycogen synthase kinase-3 – biochemical, small-molecule microarray, 635 nm fluorescence, GSK3A, primary screen (AID 1103); conditions: fluorescence 635 nm, higher = more signal; note: the record names both GSK3A and GSK3B
# [7] = biological target: Epidermal growth factor receptor (Homo sapiens) (UniProt P00533); assay: compounds binding epidermal growth factor receptor – biochemical, small-molecule microarray, 635 nm fluorescence, primary screen (AID 1104); conditions: EGFR binding, higher = more signal;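 note: score merges 667 nm emission intensity with spot signal to noise over triplicate slides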
# Epidermal growth factor receptor (Homo sapiens), sequence (P00533 whole entry, looked up): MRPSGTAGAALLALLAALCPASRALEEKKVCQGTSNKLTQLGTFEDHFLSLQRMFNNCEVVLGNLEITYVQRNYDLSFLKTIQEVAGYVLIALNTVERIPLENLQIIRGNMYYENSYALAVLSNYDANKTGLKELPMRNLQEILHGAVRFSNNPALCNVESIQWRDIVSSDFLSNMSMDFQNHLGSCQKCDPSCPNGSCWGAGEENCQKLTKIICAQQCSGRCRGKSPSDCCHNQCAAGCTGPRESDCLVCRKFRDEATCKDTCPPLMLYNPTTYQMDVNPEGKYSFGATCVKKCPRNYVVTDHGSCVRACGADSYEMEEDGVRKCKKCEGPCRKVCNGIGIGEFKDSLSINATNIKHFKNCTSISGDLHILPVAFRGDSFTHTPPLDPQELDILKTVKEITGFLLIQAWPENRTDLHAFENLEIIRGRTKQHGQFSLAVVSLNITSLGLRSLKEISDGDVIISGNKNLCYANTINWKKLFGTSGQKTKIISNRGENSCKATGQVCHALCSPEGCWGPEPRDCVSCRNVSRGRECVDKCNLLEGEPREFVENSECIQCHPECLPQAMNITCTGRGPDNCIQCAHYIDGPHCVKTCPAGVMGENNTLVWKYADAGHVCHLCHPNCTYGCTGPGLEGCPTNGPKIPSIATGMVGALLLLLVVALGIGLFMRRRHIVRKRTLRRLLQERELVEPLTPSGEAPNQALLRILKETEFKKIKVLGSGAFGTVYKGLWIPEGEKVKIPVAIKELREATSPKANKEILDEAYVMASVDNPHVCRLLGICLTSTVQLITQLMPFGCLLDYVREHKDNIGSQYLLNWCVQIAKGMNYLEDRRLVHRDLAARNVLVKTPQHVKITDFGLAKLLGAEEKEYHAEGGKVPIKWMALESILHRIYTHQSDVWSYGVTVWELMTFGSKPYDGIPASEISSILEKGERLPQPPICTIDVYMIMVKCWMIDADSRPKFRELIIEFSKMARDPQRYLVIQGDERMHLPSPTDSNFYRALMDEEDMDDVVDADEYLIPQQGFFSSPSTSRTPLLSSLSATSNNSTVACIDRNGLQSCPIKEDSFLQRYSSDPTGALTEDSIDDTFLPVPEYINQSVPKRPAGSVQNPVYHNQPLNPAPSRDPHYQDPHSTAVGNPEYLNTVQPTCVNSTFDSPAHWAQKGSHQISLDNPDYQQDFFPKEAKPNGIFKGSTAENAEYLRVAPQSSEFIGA
# [8] = biological target: Follistatin-related protein 3 (Homo sapiens) (UniProt O95633); assay: compounds binding follistatin-related protein 3 – biochemical, small-molecule microarray, 635 nm fluorescence, primary screen (AID 1105); conditions: FSTL3 binding, higher = more signal;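 note: score merges emission near 667 nm and signal to noise per printed spot across three slides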
# Follistatin-related protein 3 (Homo sapiens), sequence (O95633 whole entry, looked up): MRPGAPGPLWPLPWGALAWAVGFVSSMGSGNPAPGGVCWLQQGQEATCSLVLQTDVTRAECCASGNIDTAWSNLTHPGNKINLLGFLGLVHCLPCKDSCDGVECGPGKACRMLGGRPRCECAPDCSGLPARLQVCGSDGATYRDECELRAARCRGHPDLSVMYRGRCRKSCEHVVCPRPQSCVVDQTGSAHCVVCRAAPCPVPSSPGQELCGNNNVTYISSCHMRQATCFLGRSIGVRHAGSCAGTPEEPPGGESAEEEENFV
# [9] = biological target: Dickkopf-related protein 1 (Homo sapiens) (UniProt O94907); assay: small molecules binding DKK1 protein – biochemical, small-molecule microarray, 635 nm fluorescence scan, primary screen (AID 1106); conditions: higher = more signal;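 note: score merges emission near 667 nm with signal to noise over three replicate slides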
# Dickkopf-related protein 1 (Homo sapiens), sequence (O94907 whole entry, looked up): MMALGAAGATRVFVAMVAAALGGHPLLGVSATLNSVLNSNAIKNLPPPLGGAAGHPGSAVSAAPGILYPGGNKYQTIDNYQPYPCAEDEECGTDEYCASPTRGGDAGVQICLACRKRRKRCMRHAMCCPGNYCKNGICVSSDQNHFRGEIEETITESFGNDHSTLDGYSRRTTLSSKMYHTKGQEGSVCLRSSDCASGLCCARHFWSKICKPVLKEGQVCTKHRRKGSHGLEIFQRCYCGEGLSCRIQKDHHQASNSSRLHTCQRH
# [10] = system: Inhibin beta A chain (activin A); assay: small molecules binding activin A – biochemical, small-molecule microarray, 635 nm fluorescence scan, primary screen (AID 1107); conditions: INHBA, higher = more signal;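 note: mouse activin A protein probed at 4.33 µg/mL on printed slides; score merges bound-protein fluorescence near 667 nm with spot signal-to-noise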
SMILES,composite z-score [1],composite z-score [2],composite z-score [3],z-score [4],composite z-score [5],composite z-score [6],composite z-score [7],composite z-score [8],composite z-score [9],composite z-score [10]
CCOc1cc(C(O)C2C=CC3C(=O)N(c4ccccc4)C(=O)C3N2Nc2ccc(C#N)cc2)ccc1O (stereo not given),0.146,1.3,0.643,0.751 (inactive),0.0415,-0.0102,-0.209,0.472,-0.454,0.713
C=CC1c2cc(O)c(OC)cc2CCN1Cc1cc2c(cc1Br)OCO2 (stereo not given),1.59,0.276,1.04,0.203 (inactive),-0.0398,-0.277,0.0492,0.327,0.565,1.9
COCCOC(=O)N1C(=O)[C@@]2(c3cc(C#Cc4ccc(OC)cc4)ccc31)[C@H](c1ccccc1OCCO)N1[C@H](c3ccccc3)[C@H](c3ccccc3)OC(=O)[C@H]1[C@@H]2C(=O)N1CCCCCCC1,1.2,2.8,1.79,-1.38 (inactive),1.29,1.34,1.49,1.61,2.12,1.91
COC(=O)c1cn(C[C@@H](Cc2ccccc2)NC(=O)N[C@H](CO)CCc2oc(C(C)=O)c(C(=O)OC)c2C(=O)OC)nn1,0.741,0.067,-0.255,0.138 (inactive),0.738,0.895,0.452,1.4,0.894,-0.293
COc1ccc(-c2cc3c(c(CCc4ccccc4)n2)[Si](C(C)C)(C(C)C)OC3)cn1,-0.311,-0.128,-0.185,-0.0496 (inactive),-0.121,-0.926,0.168,0.282,0.0275,0.529
CC(C)(C)OC(=O)CC[C@]1(C(=O)NCC(O)CO)N=C(c2ccc(OCCCO)cc2)O[C@H]1c1ccccc1 (stereo not given in full),0.835,1.1,0.897,-0.495 (inactive),0.57,0.206,-0.516,-0.715,-1.09,-0.0014
COc1ccccc1CN1C(=O)c2ccccc2[C@@]2(Cc3ccccc3N(CC(F)(F)F)C2=O)[C@@H]1c1ccc(CO)cc1,0.144,-0.435,-0.167,1.49 (inactive),0.507,0.524,0.414,0.614,0.564,1.03
NC(=O)N1C(=O)C2C(C1=O)C1C=C(CCCO)C2C(c2cccs2)N1Cc1cccc(OC(F)(F)F)c1 (stereo not given),1.41,-0.0349,-0.123,0.23 (inactive),0.493,0.177,0.121,0.211,-0.184,0.944
C=CCN1C(=O)[C@@]2(CCS(=O)(=O)c3ccccc3)N=C(c3ccc(OCCCO)cc3)O[C@H]2c2ccccc21,1.32,0.331,0.482,0.095 (inactive),0.69,1.33,0.958,1.14,0.822,1.18
C=CCNC(=O)[C@@H]1[C@H]2C(=O)O[C@H](c3ccccc3)[C@H](c3ccccc3)N2[C@H](c2ccc(O)cc2)[C@@]12C(=O)N(C(=O)OCCOC)c1ccc(C#CC3(O)CCCCCC3)cc12,0.482,-0.227,0.854,-0.565 (inactive),-1.72,-1.44,-1.5,-1.45,-1.82,-1.46
C=C(/C(=C/C[C@H](OC(C)=O)c1cccc(OCCO)c1)c1cnc2ccccc2c1)C(C)C,-0.96,-0.104,-0.105,-0.236 (inactive),0.904,0.324,0.705,1.49,0.783,1.98
COCCOC(=O)N1C(=O)[C@@]2(c3cc(C#CC4=CCCCC4)ccc31)[C@H](C(=O)N1CCCCCCC1)[C@H]1C(=O)O[C@H](c3ccccc3)[C@H](c3ccccc3)N1[C@@H]2c1ccc(O)cc1,0.376,0.923,1,-0.802 (inactive),0.277,0.409,0.285,0.735,0.163,1.41
COC(=O)[C@@]1(Cc2ccc(OC)cc2)[C@@H]2C(=CC(=O)[C@H]2CC(=O)C(=O)N(C)C)CN1C(=O)c1ccccc1,0.86,1.22,1.09,-2.59 (inactive),0.945,1.07,-0.208,1.03,-0.568,0.928
Cc1ccc(S[C@]2(C(=O)NCCCN(C)C)CC(=O)N(C3CCCCC3)[C@@H]2c2ccc(CO)cc2)cc1,-0.0346,0.348,0.893,0.104 (inactive),-0.89,-0.464,-0.674,-0.811,-0.774,0.83
O=C1N(Cc2ccccc2)Cc2ccccc2[C@@H]2OC(c3ccc(OCCCO)cc3)=N[C@]12CCS(=O)(=O)c1ccccc1,0.596,-0.0422,1.05,0.0631 (inactive),1.04,0.309,0.607,0.291,-0.222,0.772
CN1C(=O)C2C=CC(C(O)c3cccc4ccccc34)N(N3CCCCC3)C2C1=O (stereo not given),1.52,1.11,1.21,1.81 (inactive),0.595,1.31,0.396,1.09,0.353,0.784
